Measurements reported in PubChem BioAssay (EPA / NIEHS).
Where “and” joins values, the source holds several entries; their conditions need not be identical. Identical values can stand only once. Inconclusive results are not listed. Calls of active or inactive are those of the source. Rule for the calls: active = hit-call score of the fitted dose curve at least 0.9, where 1 is the maximum; inconclusive = response in the unintended direction; inactive = score below 0.9.

Target: Estrogen receptor beta (Homo sapiens) (UniProt Q92731)
Sequence (Q92731 whole entry, looked up): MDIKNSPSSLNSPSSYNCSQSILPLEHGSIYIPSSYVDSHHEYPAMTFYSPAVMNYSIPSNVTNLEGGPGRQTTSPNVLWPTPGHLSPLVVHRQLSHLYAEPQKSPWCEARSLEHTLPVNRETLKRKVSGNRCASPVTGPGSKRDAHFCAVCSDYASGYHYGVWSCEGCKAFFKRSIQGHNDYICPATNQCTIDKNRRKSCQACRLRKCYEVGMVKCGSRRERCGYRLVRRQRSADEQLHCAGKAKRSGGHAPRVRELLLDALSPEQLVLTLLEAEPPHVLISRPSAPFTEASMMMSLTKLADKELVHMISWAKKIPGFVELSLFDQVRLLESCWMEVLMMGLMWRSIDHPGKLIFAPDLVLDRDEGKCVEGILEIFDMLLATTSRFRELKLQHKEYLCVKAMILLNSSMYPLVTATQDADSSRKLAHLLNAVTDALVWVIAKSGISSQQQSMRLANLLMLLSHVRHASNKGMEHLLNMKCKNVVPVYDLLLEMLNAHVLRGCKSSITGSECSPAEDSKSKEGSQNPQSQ
Assay: ATG_hERb_XSP1: Attagene TRANS-FACTORIAL Multi-Species (XSP1) HepG2 Assay for human Estrogen Receptor (ESR2) (AID 2283788)
How it was run: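 Multiplexed trans-activation in transfected HepG2: ERβ-Gal4 reporter transcripts after 24 h treatment, detected by RT-PCR plus capillary electrophoresis.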

Row | Compound | AC50 | outcome
1 | C[C@]12CCC(=O)C=C1CC[C@@H]1[C@@H]2CC[C@]2(C)C(=O)CC[C@@H]12 | 16.4 nM (active) and 8 nM (active) | 
2 | CC(C)(c1ccccc1)c1ccc(O)cc1 | 227 nM (active) | 
3 | Clc1ccc(C(c2ccccc2Cl)C(Cl)(Cl)Cl)cc1 (stereo not drawn) |  | inactive

Target: GAL4 Transcription Factor (Internal Marker), GAL4 (gene 855828) (UniProt P04386)
Sequence (P04386 whole entry, looked up, the tested form may be a part): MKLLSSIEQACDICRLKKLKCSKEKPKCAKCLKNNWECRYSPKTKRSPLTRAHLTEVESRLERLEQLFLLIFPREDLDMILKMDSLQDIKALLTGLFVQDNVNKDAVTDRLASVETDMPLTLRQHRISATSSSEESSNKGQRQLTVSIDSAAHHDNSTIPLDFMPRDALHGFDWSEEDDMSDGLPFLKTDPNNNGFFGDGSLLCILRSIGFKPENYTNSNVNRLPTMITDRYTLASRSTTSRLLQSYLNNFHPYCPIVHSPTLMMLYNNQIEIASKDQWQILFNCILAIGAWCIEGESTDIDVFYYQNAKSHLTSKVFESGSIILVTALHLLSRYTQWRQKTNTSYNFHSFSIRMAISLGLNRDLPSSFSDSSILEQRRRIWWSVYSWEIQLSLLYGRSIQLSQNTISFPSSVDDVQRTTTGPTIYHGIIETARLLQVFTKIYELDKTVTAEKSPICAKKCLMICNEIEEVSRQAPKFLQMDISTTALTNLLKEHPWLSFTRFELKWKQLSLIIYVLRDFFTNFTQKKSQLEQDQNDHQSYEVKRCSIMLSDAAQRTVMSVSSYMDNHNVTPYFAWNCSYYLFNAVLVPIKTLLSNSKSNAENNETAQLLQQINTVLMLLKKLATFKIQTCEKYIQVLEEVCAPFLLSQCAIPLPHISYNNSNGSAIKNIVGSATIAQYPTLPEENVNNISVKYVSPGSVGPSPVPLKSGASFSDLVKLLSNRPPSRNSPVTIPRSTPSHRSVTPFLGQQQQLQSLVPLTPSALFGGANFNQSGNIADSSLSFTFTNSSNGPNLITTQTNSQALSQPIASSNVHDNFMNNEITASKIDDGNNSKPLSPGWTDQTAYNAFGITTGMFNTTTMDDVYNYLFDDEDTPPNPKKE
Assay: ATG_GAL4_XSP1: Attagene TRANS-FACTORIAL Multi-Species (XSP1) HepG2 Assay for GAL4 Transcription Factor (Internal Marker) (AID 2283789)
How it was run: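 This background-control endpoint measures GAL4-driven reporter mRNA via RT-PCR and capillary electrophoresis of labelled fragments. Transiently transfected HepG2 cells were treated 24 h, with 3 nM 6-alpha-fluorotestosterone included, and gain-of-signal was fitted against DMSO.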

Row | Compound | outcome
4 | C[C@]12CCC(=O)C=C1CC[C@@H]1[C@@H]2CC[C@]2(C)C(=O)CC[C@@H]12 | inactive
5 | CC(C)(c1ccccc1)c1ccc(O)cc1 | inactive
6 | Oc1ccc(C(c2ccc(O)cc2)(C(F)(F)F)C(F)(F)F)cc1 | inactive
7 | Clc1ccc(C(c2ccccc2Cl)C(Cl)(Cl)Cl)cc1 (stereo not drawn) | inactive

System: not listed separately
Assay: ATG_M_06_XSP1: Attagene TRANS-FACTORIAL Multi-Species (XSP1) HepG2 Assay for M06 Transcription Factor (Internal Marker) (AID 2283790)
How it was run: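 This background-control readout tracks M06 reporter mRNA, measured by RT-PCR and capillary electrophoresis. HepG2 cells transiently carrying the GAL4-UAS reporter panel were dosed for 24 h with 3 nM 6-alpha-fluorotestosterone added for partial AR stimulation; increases were scored relative to DMSO.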

Row | Compound | outcome
8 | C[C@]12CCC(=O)C=C1CC[C@@H]1[C@@H]2CC[C@]2(C)C(=O)CC[C@@H]12 | inactive
9 | Oc1ccc(C(c2ccc(O)cc2)(C(F)(F)F)C(F)(F)F)cc1 | inactive
10 | C[C@]12CCC(=O)C=C1CC[C@@H]1[C@@H]2CC[C@@]2(C)[C@H]1CC[C@]2(C)O | inactive

System: not listed separately
Assay: ATG_M_61_XSP1: Attagene TRANS-FACTORIAL Multi-Species (XSP1) HepG2 Assay for M61 Transcription Factor (Internal Marker) (AID 2283797)
Description: ATG_XSP1_multi-species_TRANS is a cell-based, multiplexed assay created by modifying the existing Attagene TRANS-FACTORIAL system to include a panel of nuclear receptors from some or all the following species: human (Homo sapiens), mouse (Mus musculus), frog (Xenopus laevis), zebrafish (Danio rerio), chicken (Gallus gallus), and turtle (Chrysemys picta). The ECOTOX-FACTORIAL format uses HepG2, a human liver cell line, with measurements taken at 24 hours after chemical dosing in a 24-well plate. Xsp1 included 3 nM 6-alpha-fluorotestosterone to partially stimulate the androgen receptor.ATG_M_61_XSP1 is one of 29 assay components measured or calculated from the ATG_XSP1_multi-species_TRANS assay. It is designed to make measurements of mRNA induction, a form of inducible reporter, as detected with fluorescence intensity signals by Reverse transcription polymerase chain reaction (RT-PCR) and Capillary electrophoresis technology.This assay endpoint, ATG_M_61_XSP1, was analyzed in the positive analysis fitting direction relative to DMSO as the negative control and baseline of activity. Using a type of inducible reporter, measures of mRNA for gain-of-signal activity can be used to understand the background control at the transcription factor-level as they relate to the gene. Furthermore, this assay endpoint can be referred to as a secondary readout, because this assay has produced multiple assay endpoints where this one serves a background control function. To generalize the intended target to other relatable targets, this assay endpoint is annotated to the background measurement intended target family, where the subfamily is internal marker.
Human liver HepG2 cells are transiently transfected with multiple reporter transcription units (MRTUs) in 6-well plates using FuGene 6 reagent (Roche; 3 ml FuGene/1 mg DNA). The MRTU constructs are regulated by a cis-regulating element (promoter). […] A major difference between the CIS and TRANS system is that in CIS activities of endogenous TFs are measured, whereas the TRANS assay evaluates changes in activities of exogenous, chimeric NR-Gal4 proteins. […] At the end of 24 hour incubation, total RNA was isolated using TriZol reagent (Invitrogen). The isolated RNA is then reverse-transcribed using oligo(dT) primer and Mo-MLV reverse transcriptase (Invitrogen) with DNAse I (Ambion) treatment for 30 min. […] The fragments were purified using Qiaquick PCR columns (Qiagen), analyzed on an ABI 3130xL genetic analyzer (Applied Biosystems) with peak positions identified by using a set of X-rhodamine (ROX)-labeled MapMarker1000 molecular weight standards (BioVentures). […]

Row | Compound | outcome
11 | C[C@]12CCC(=O)C=C1CC[C@@H]1[C@@H]2CC[C@]2(C)C(=O)CC[C@@H]12 | inactive
12 | Oc1ccc(C(c2ccc(O)cc2)(C(F)(F)F)C(F)(F)F)cc1 | inactive
13 | C[C@]12CCC(=O)C=C1CC[C@@H]1[C@@H]2CC[C@@]2(C)[C@H]1CC[C@]2(C)O | inactive
